# Compounds without any hit were thinned out: in the full panel of roughly 83,000, 20% have a hit.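 Single-concentration screen, 48 h exposure, 96-well plates. Endpoint: percent growth. Below 10 = active.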 A number with no mark means an inactive call. The source made the active and inactive calls.
# Legend:
# Experiment in all cases: NCI-60 one-dose screen, 48 h (100 = growth as untreated, 0 = no growth, -100 = all killed)
# Settings in all cases: 10 µM unless noted
# NCI-H23 lung = tested on: NCI-H23 lung
# NCI-H226 lung = tested on: NCI-H226 lung
# NCI-H322M lung = tested on: NCI-H322M lung
# HOP-62 NSCLC = tested on: HOP-62 NSCLC
# NCI-H460 lung = tested on: NCI-H460 lung
# HOP-92 NSCLC = tested on: HOP-92 NSCLC
# NCI-H522 lung = tested on: NCI-H522 lung
# A549/ATCC NSCLC = tested on: A549/ATCC NSCLC
# 786-0 renal = tested on: 786-0 renal
# COLO 205 colon = tested on: COLO 205 colon
# DU-145 prostate = tested on: DU-145 prostate
# K-562 leukemia = tested on: K-562 leukemia
# MALME-3M melanoma = tested on: MALME-3M melanoma
# MDA-MB-231 breast = tested on: MDA-MB-231 breast
# RXF 393 renal = tested on: RXF 393 renal
# SF-268 CNS = tested on: SF-268 CNS
# SF-295 CNS = tested on: SF-295 CNS
# SF-539 CNS = tested on: SF-539 CNS
# UACC-257 melanoma = tested on: UACC-257 melanoma
# M14 melanoma = tested on: M14 melanoma
SMILES,growth (NCI-H23 lung),growth (NCI-H226 lung),growth (NCI-H322M lung),growth (HOP-62 NSCLC),growth (NCI-H460 lung),growth (HOP-92 NSCLC),growth (NCI-H522 lung),growth (A549/ATCC NSCLC),growth (786-0 renal),growth (COLO 205 colon),growth (DU-145 prostate),growth (K-562 leukemia),growth (MALME-3M melanoma),growth (MDA-MB-231 breast),growth (RXF 393 renal),growth (SF-268 CNS),growth (SF-295 CNS),growth (SF-539 CNS),growth (UACC-257 melanoma),growth (M14 melanoma)
Cn1cc(-c2csc(-c3c[nH]c4ccc(Br)cc34)n2)c2cnccc21,-64.2% (active),-55.7% (active),-44.5% (active),-66.7% (active),-82.4% (active),-86.2% (active),-66.8% (active),-77.5% (active),-90.5% (active),-72.9% (active),-91.7% (active),-53.8% (active),-88.7% (active),-81.4% (active),-94.9% (active),-75.5% (active),-86.6% (active),-96.4% (active),-50.2% (active),-81.7% (active)
CCC(C)N(c1ccc(Cl)cc1)c1nc(-c2ccc(Br)cc2)cs1 (stereo not given),88.6%,93.1%,91.4%,90.9%,98%,94.4%,89.2%,95.6%,96%,112%,108%,92.4%,97.5%,88.6%,121%,97.1%,105%,101%,103%,95.6%
CN1CCN(c2ccc(NC(=O)c3cncnc3Nc3ccc(OCc4ccccn4)c(Cl)c3)cc2)CC1,70.1%,70.2%,62.2%,3.8% (active),27.8%,45.7%,55.4%,25.9%,-82.4% (active),-3.55% (active),56.5%,-21.4% (active),-55.1% (active),-11.2% (active),27.9%,68.9%,61%,-12.7% (active),39%,-72.8% (active)
COc1cc(CNS(=O)(=O)c2ccc(C)cc2)ccc1OCc1cn(-c2ccc(F)cc2)nn1,79.6%,71.4%,102%,102%,103%,86.4%,75.8%,93.8%,97.2%,88%,95.9%,65.3%,94.9%,91%,93.2%,91.8%,90.1%,89.3%,89.9%,97.1%
CCN(CC)CCOc1ccc(C(=C(C)c2ccc(Cl)cc2)c2ccc(OCCN(CC)CC)cc2)cc1,3.75% (active),103%,-29.9% (active),-61.5% (active),-76.6% (active),6.28% (active),-67.2% (active),-68.9% (active),-97.6% (active),-68.7% (active),-36.4% (active),-37.2% (active),-84.1% (active),-84.9% (active),-73.7% (active),-37.9% (active),-77.6% (active),-92.6% (active),-69.9% (active),-89.8% (active)
CCOC(=O)c1c(C)nc2c(c1N)CC(=O)N2Cc1cc(F)cc(Cl)c1,81.8%,89.1%,107%,89.7%,98.1%,78.1%,66.8%,82.8%,88.2%,121%,94.5%,95.2%,108%,87.5%,92.4%,95.8%,85.9%,94.2%,82%,101%
COc1cc(-n2cc(-c3cc(O)c(C/C=C(\C)CCC=C(C)C)c(O)c3)nn2)cc2c1O[C@]1(C)CC[C@@H](O)C(C)(C)[C@H]1C2,26.2%,52.7%,35.4%,-15.1% (active),10.4%,-6.06% (active),-26.6% (active),10.3%,6.92% (active),12.5%,30.6%,3.36% (active),-0.848% (active),-30.7% (active),-60.6% (active),20.9%,-53% (active),-40.4% (active),27.4%,-17.5% (active)
CN1C(=O)/C(=C/c2ccc(C(=O)Nc3ncc(Cc4ccc(Cl)cc4)s3)cc2)SC1=S,65.7%,71.5%,56%,49.7%,21.1%,51.6%,36.4%,48.5%,47.5%,80.3%,47.1%,38.4%,50.9%,58%,48.3%,56.8%,33%,47.3%,67.1%,16.3%
CC(C)N1CCN(Cc2ccc3c(NNC(=O)c4ccccc4)nc4cc(F)ccc4n23)CC1,28.6%,14.5%,29.3%,24.9%,3.96% (active),49%,22.8%,16.2%,34.2%,17.1%,30.8%,15.7%,25%,43.1%,37.7%,24.1%,16.5%,10.5%,12.4%,6.58% (active)
O=C1/C(=C/c2ccc(Cl)cc2)COc2ccc(O)c(O)c21,42.3%,90.6%,37.5%,-22.7% (active),31.1%,-5.33% (active),-60.9% (active),42.9%,-80.8% (active),27.7%,21.4%,13.1%,7.38% (active),-17.8% (active),9.7% (active),-0.809% (active),77.1%,-76% (active),10.1%,30.9%
Fc1ccc(-c2nn(-c3ccccc3)cc2-c2nc3ccccc3o2)cc1,65.8%,84.4%,107%,48.7%,37.5%,91.2%,82.3%,55.3%,88.3%,140%,90.1%,37.5%,63.6%,59.1%,105%,58.5%,45.4%,91.7%,102%,48.2%
COc1ccc2cc(-c3ccc(NC(C)=O)c(=O)o3)ccc2c1,94.4%,94.4%,92.2%,94.3%,100%,97.8%,78.8%,87.5%,98.8%,115%,103%,81.4%,101%,110%,98.3%,95.5%,100%,96.7%,89.3%,94.3%
CNC(=O)c1cc(Oc2ccc3c(c2)sc2nc(-c4cc(OC)c(OC)c(OC)c4)cn23)ccn1,61.1%,49%,72.5%,66.8%,66.2%,15.8%,50.4%,63.6%,68.1%,16.7%,75.2%,29.3%,-8.33% (active),33.8%,63.2%,72%,51%,62.8%,49.7%,52%
COc1ccc(C(=O)Nc2cccc(C3CC(=O)c4c(cc(OC)c(OC)c4OC)O3)c2)cc1 (stereo not given),35.2%,25%,37.8%,14.1%,4.37% (active),34.3%,-37.1% (active),28.5%,13.8%,-5% (active),2.98% (active),7.66% (active),31.4%,41.9%,-8.37% (active),46.6%,9.55% (active),-29.7% (active),46.2%,-23.9% (active)
O=C(Cn1cc(CN2C(=O)c3ccccc3S2(=O)=O)nn1)Nc1nc2ccccc2s1,103%,105%,98.2%,89.5%,105%,100%,84.2%,90.6%,101%,104%,108%,101%,95%,108%,117%,97.3%,101%,98.4%,101%,103%

# Reference: PubChem BioAssay (NCI)
